What is called remaining activity is the signal under treatment as a percentage of the control signal.

A number with no mark means an inactive call. Calls of active or inactive are those of the source. Cut-off read from the data, not from the text of the source: active = remaining activity below about 50%; inactive = the rest.

Sequence of Phospholipase D1 (Homo sapiens) (Q13393 whole entry, looked up): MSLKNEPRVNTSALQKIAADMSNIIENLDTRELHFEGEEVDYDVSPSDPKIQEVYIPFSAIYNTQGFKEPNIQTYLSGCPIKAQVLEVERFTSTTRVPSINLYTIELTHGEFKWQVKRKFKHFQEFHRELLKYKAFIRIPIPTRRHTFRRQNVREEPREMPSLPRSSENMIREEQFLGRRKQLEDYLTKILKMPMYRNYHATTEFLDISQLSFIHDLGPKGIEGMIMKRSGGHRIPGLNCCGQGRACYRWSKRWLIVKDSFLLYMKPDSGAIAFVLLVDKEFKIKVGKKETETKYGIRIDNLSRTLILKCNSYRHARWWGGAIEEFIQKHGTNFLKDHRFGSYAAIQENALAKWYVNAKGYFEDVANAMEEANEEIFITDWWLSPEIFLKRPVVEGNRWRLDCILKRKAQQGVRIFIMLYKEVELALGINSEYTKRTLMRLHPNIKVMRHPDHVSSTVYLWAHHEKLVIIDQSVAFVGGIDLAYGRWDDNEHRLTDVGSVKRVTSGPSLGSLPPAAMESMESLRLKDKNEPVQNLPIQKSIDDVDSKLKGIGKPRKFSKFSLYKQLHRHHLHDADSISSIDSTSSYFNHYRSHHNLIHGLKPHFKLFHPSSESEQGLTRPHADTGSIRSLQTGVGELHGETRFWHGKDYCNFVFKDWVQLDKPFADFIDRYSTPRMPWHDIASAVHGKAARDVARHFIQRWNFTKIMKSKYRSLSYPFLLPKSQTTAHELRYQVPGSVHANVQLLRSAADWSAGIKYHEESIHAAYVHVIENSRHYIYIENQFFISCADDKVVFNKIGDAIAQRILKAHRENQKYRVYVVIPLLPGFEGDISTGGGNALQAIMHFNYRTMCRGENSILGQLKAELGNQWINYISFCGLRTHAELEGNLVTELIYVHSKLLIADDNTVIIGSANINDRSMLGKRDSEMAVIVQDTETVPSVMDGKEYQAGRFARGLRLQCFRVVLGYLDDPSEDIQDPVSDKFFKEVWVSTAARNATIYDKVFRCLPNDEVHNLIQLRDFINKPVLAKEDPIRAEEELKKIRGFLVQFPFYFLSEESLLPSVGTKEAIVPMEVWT
Sequence of Phospholipase D1 (Homo sapiens) (Q13393 whole entry, looked up): as above

This assay concerns the target Phospholipase D1 (Homo sapiens) (UniProt Q13393). Description: cellular phospholipase D1 activity inhibition – Calu-1 cells, single concentration (AID 602144).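 Note: tested at 200 nM.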 The settings on record: cellular PLD1 activity, active compounds read low.
Consider `O=c1[nH]c2ccccc2n1C1CCN(CCNS(=O)(=O)c2ccccc2C(F)(F)F)CC1`, for which the remaining activity is 94.8%.

For the compound `O=C(NCCN1CCC2(CC1)CNc1ccccc12)C1CC1c1ccccc1` (stereo not given), the remaining activity is 113%.

For the compound `O=c1[nH]c2ccccc2n1C1CCN(CCNS(=O)(=O)c2ccc([N+](=O)[O-])cc2)CC1`, the remaining activity is 119%.

As to `COc1cccc(N2CCN(CCNC(=O)c3ccc4ccccc4c3)CC2)c1`, the remaining activity was 77.7%.

As for `NC1(CN2CCC(c3nc4ccccc4[nH]3)CC2)CCCC1` (tested in a mixture with another compound), the remaining activity is 81.2%.

Consider `O=C(N[C@@H](Cc1ccccc1)CN1CCC(n2c(=O)[nH]c3ccccc32)CC1)c1cnc2ccccc2c1`, for which the remaining activity was 116%.

On to `Cc1ccc(S(=O)(=O)NCCN2CCC(n3c(=O)[nH]c4ccccc43)CC2)cc1`, for which the remaining activity was 104%.

In the case of `C[C@H](CN1CCC2(CC1)CNCc1ccccc12)NC(=O)c1cnc2ccccc2c1`, the remaining activity was 69%.

Take `O=C(NCCN1CCC(n2c(=O)[nH]c3ccccc32)CC1)NC(c1ccccc1)c1ccccc1`: the remaining activity is 146%.

Turning to `O=C(NCCN1CCC(n2c(=O)[nH]c3ccccc32)CC1)c1cc(-c2ccccc2)no1`, the remaining activity is 62.9%.

Consider `C[C@@H](CN1CCC2(CC1)CN(S(C)(=O)=O)c1ccccc12)NC(=O)[C@H]1C[C@@H]1c1ccccc1`, for which the remaining activity was 148%.

Turning to `O=C(NCCN1CCC(n2c(=O)[nH]c3ccccc32)CC1)C1C=Cc2ccccc2C1` (stereo not given), the remaining activity is 33% (active).

Consider `O=C(NCCN1CCC(n2c(=O)[nH]c3ccccc32)CC1)C1CCc2ccccc2C1` (stereo not given), for which the remaining activity is 77.8%.

For the compound `O=C(NCCN1CCC(n2c(=O)[nH]c3ccccc32)CC1)c1ccc2c(c1)CCCC2`, the remaining activity was 83.6%.

As for `O=C1c2ccccc2C(=O)N1CCCN1CCC(n2c(=O)[nH]c3ccccc32)CC1`, the remaining activity is 76.2%.

Regarding `NC1(CN2CCC(n3c(=O)[nH]c4cc(Cl)ccc43)CC2)CCCC1` (tested in a mixture with another compound), the remaining activity was 70.2%.

Take `CN(CCN1CCC(n2c(=O)[nH]c3ccccc32)CC1)C(=O)c1ccc2ccccc2c1`: the remaining activity was 75.5%.

As for `C[C@@H](CN1CCC(n2c(=O)[nH]c3ccccc32)CC1)NC(=O)COc1ccccc1`, the remaining activity is 28.1% (active).

Consider `C[C@@H](CN1CCC2(C=Cc3ccccc32)CC1)NC(=O)c1cnc2ccccc2c1`, for which the remaining activity was 137%.

For `CCCS(=O)(=O)NCCN1CCC(n2c(=O)[nH]c3ccccc32)CC1`, the remaining activity was 120%.

As to `C[C@@H](CN1CCC(n2c(=O)[nH]c3ccccc32)CC1)NC(=O)c1ccco1`, the remaining activity was 41.7% (active).

As for `Cc1cccc(C(=O)NCCN2CCC(n3c(=O)[nH]c4ccccc43)CC2)n1`, the remaining activity is 26.7% (active).

For `C[C@@H](CN1CCC(n2c(=O)[nH]c3ccccc32)CC1)NC(=O)CSc1ccccc1`, the remaining activity is 48.1% (active).

`C[C@@H](CN1CCC(n2c(=O)[nH]c3ccccc32)CC1)NC(=O)c1ccc(Cl)c(Cl)c1`: the remaining activity is 20.9% (active).

Regarding `O=C(NCCN1CCC(n2c(=O)[nH]c3ccccc32)CC1)Nc1ccccc1F`, the remaining activity was 102%.

On to `O=C1c2ccccc2C(=O)N1CCCNc1ccc2ccccc2c1`, for which the remaining activity is 145%.

As to `O=c1[nH]c2ccccc2n1C1CCN(CCNS(=O)(=O)c2ccc(OC(F)(F)F)cc2)CC1`, the remaining activity was 117%.

Regarding `O=C(NCCN1CCC(n2c(=O)[nH]c3ccccc32)CC1)c1cccc(F)n1`, the remaining activity was 34% (active).

For `Cc1ccc(C(=O)N[C@@H](C)CN2CCC(n3c(=O)[nH]c4c(F)cccc43)CC2)cc1`, the remaining activity is 40.7% (active).

With `O=c1[nH]c2ccccc2n1C1CCN(CCNC(=S)Nc2cccc3ccccc23)CC1`, the remaining activity was 152%.

Take `C[C@@H](CN1CCC(n2c(=O)[nH]c3cc(-c4ccc(C(F)(F)F)cc4)ccc32)CC1)NC(=O)[C@H]1C[C@@H]1c1ccccc1`: the remaining activity was 63.9%.

Turning to `C[C@@H](CN1CCC(n2c(=O)[nH]c3ccccc32)CC1)NC(=O)c1ccc2ncccc2c1`, the remaining activity is 29.2% (active).

Consider `CS(=O)(=O)N1CC2(CCN(CCNC(=O)c3ccc4ccccc4c3)CC2)c2ccccc21`, for which the remaining activity was 136%.

`O=C(N[C@@H](Cc1ccccc1)CN1CCC(n2c(=O)[nH]c3ccccc32)CC1)c1ccc2ccccc2c1`: the remaining activity was 113%.

In the case of `C[C@@H](CN1CCC(c2nc3ccccc3[nH]2)CC1)NC(=O)c1ccc2ccccc2c1`, the remaining activity is 58.7%.

With `O=C(NCCN1CCN(c2ncccn2)CC1)c1ccc2ccccc2c1`, the remaining activity is 118%.

For `CC1(C)[C@H]2CC[C@]1(CS(=O)(=O)NCCN1CCC(n3c(=O)[nH]c4ccccc43)CC1)C(=O)C2`, the remaining activity is 121%.

Turning to `O=C(NCCN1CCC2(CC1)CNCc1ccccc12)c1ccc2ccccc2c1`, the remaining activity is 122%.

For `O=C1c2ccccc2C(=O)N1CCCNCc1ccccn1`, the remaining activity is 175%.

On to `O=C(NCCN1CCC(n2nnc3ccccc32)CC1)C1CC1c1ccccc1` (stereo not given), for which the remaining activity is 52.7%.

The values above are taken from PubChem BioAssay AID602144 (Vanderbilt Specialized Chemistry Center, 2011).
